Assay outcomes from PubChem BioAssay.
TRHR enhancer – allosteric enhancers of human TRH receptor; TRHR cells, fluo-8 calcium fluorescence, EC20 TRH enhancement; enhancement, % at 2 µM; hit rate 0.66% among 360,000; in the data active means enhancement above about 30%; further: 0% is about no effect
Target sequence (P34981 whole entry, looked up): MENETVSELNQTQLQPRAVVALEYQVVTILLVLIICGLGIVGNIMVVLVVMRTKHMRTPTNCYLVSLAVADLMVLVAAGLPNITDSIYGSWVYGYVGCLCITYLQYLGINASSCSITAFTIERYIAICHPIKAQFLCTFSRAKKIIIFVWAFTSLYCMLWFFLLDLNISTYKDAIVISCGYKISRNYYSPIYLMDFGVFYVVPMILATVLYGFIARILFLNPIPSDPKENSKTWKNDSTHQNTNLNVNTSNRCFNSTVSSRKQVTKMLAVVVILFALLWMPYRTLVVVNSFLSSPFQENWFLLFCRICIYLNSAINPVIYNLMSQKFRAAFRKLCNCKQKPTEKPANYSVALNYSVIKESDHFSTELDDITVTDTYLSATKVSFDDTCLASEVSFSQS
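Enhancer read-out: after compound pinning and an initial kinetic agonist-mode read, an EC20 of TRH (10 nM final) was injected and fluo-8 calcium signal (Ex 480/Em 530) followed at 1 s/cycle for 100 cycles in TRHR-expressing cells.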
D1 PAM – enhances dopamine response at the human D1 receptor; HEK293 TREx D1 cells, calcium flux, dopamine EC20 potentiation; potentiation, % at 10 µM; hit rate 0.036% among 360,000; in the data active means potentiation above about 30%; further: 0% is about no effect
D1 agonist – activates the human D1 dopamine receptor. P21728. activation, % at 2 µM. HEK293 T-REx D1 cells, calcium flux, agonist mode. AID 504660. hit rate 1% among 360,000; further: 0% is about no effect
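Inducible HEK293 T-REx D1 cells, force-coupled to calcium signalling, were plated at 4000 cells/well with tetracycline and held overnight at 30 C. After no-wash calcium dye loading, compound-evoked calcium rise over 180 s flagged agonists.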
TRHR agonist – activates the human TRH receptor | P34981 | TRHR cells, calcium flux fluo-8, FDSS agonist mode | activation, % at 2 µM | hit rate 0.18% among 360,000; further: 0% is about no effect
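TRHR-expressing cells, plated overnight in medium with 10% serum, were loaded with fluo-8 calcium dye at room temperature. After a 10 s baseline, library compound was pin-added and calcium release was recorded kinetically (ex 480/em 530) as agonist response.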
D1 antag – human D1 dopamine receptor antagonism; P21728; HEK293 TREx D1 cells, calcium flux, dopamine EC80; active compounds read low; activity change, negative = inhibition, % at 10 µM; hit rate 3.2% among 360,000; AID 504652; in the data active means activity change below about -30%; further: on the % scale 0 is the no-effect control and ±100 the full control effect
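Compound effects on dopamine-evoked calcium signalling were measured in tetracycline-induced HEK293 Trex D1 cells. Dopamine at EC80 followed a 180 s compound pre-read, and fluorescence was tracked kinetically for 180 s more.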
An asterisk follows results filed as active; . = not tested or not shown. Shown are actives, neighbours in structure and some others; about 4.6% of the full set was active somewhere. Unless noted, no stated cut-off is given here; in the data, active means activation above about 30%; inactive means the rest.

SMILES	TRHR enhancer	D1 PAM	D1 agonist	TRHR agonist	D1 antag
CCOc1ccc(S(=O)(=O)Nc2cccc(C(=O)NCC(c3ccccc3)N(C)C)c2)cc1 (stereo not given)	-3	2	35*	4	8
O=C(C[n+]1cc(-c2ccc(Cl)cc2)n2c1CCC2)Nc1nc(-c2ccccc2)cs1	0	-10	3	0	-61*
COC(CC(=O)NNC(=S)Nc1ccc(Cl)cc1)OC	2	4	3	0	-30*
O=C(c1ccccc1-c1nc(-c2ccccc2)no1)N1CCOCC1	-3	-1	-1	0	5
CCOC(=O)c1ccc(-n2c(N)c(C(=O)NCc3ccco3)sc2=S)cc1	2	-1	2	0	3
Cc1ccc(OCC(=O)c2cc(C)n(Cc3cccs3)c2C)c([N+](=O)[O-])n1	39*	-7	12	0	-7
Cc1ccc(CNC(=O)Cn2c3ncccc3c(=O)n2-c2ccc(C)cc2)cc1	-4	-7	7	0	-57*
COCCCn1c(=O)c2sccc2n(Cc2cccc(F)c2)c1=O	-11	-3	3	-1	-36*
CCCCCC(=O)N1CC2(CC(c3cccc(NC(=O)CC(c4ccccc4)c4ccccc4)c3)=NO2)C[C@@H]1C(N)=O (stereo not given in full)	-3	-4	9	1	-47*
O=C(Nc1nc2c(s1)CCCC2)c1ccc(N2C(=O)CCC2=O)cc1	25	-7	3	0	-71*
Cc1nc(N2CCCCC2)c(C#N)c(C)c1[N+](=O)[O-]	1	1	0	0	1
CCCCN(C)CC(O)Cn1cc(/C=C/C(=O)c2ccc(OC)c(OC)c2)c2ccccc21 (stereo not given)	-5	-3	63*	22	-7
CCCCCCCc1nn2c(=O)cc(O)nc2s1	-5	-1	1	2	15
Cc1cccc(NC(=O)c2c(NC(=O)c3ccco3)sc3c2CCC(C(C)(C)C)C3)c1 (stereo not given)	3	-2	0	-1	1
Cc1ccc(NS(=O)(=O)c2ccc(C(=O)NCc3ccccn3)cc2)cc1	-1	-8	40*	6	-30
COCC(=O)N1CCCC(N(C)CCc2ccc(OC)c(OC)c2)C1 (stereo not given)	-6	-12	4	0	0
CN(C)c1ccc(/C=C(/C(=O)c2ccc(Cl)cc2Cl)n2cncn2)cc1	4	0	200*	75*	-50*
CCOc1ccc(Nc2ccc(S(=O)(=O)N3CCN(C)CC3)cc2[N+](=O)[O-])cc1OCC	3	2	3	-1	8
CCOC(=O)N1CCN(C(=O)CS(=O)(=O)Cc2nc(-c3ccccc3C)oc2C)CC1	-1	0	2	-1	-9
NS(=O)(=O)c1cc(C(=O)OCC(=O)N2CCc3ccccc3C2)ccc1Cl	-4	.	6	0	5
CCOC(=O)c1nn(-c2ccccc2)c(=O)cc1OCC(=O)Nc1cc(C)ccc1OC	2	6	2	1	-4
CC(Oc1ccc(-c2ccccc2)cc1)C(=O)N/N=C/c1cccnc1 (stereo not given)	-3	-8	9	0	-36*
Nc1ncnc2c1ncn2[C@H]1C[C@H](O)[C@@H](COP(=O)(O)O)O1	6	-2	2	0	-7
CNCc1ccccc1Sc1ccc(OC)cc1	9	-1	9	0	8
CCCn1cc(CN2CCN(Cc3ccc(C)o3)C(CCO)C2)c(C)n1 (stereo not given)	17	1	1	0	-36*
SMILES	TRHR enhancer	D1 PAM	D1 agonist	TRHR agonist	D1 antag
O=[N+]([O-])c1ccc(C2=NN(c3ccccc3)C(c3ccco3)C2)cc1 (stereo not given)	2	-10	296*	59*	-67*
CSc1ccc(S(=O)(=O)N2CCC(C(=O)NCc3ccco3)CC2)cc1	-1	-5	9	-1	-8
COC(=O)CC/C(C)=N\Nc1ccc([N+](=O)[O-])cc1[N+](=O)[O-]	12	-3	12	1	-19
CN(c1ccccc1)c1nc(N)c([N+](=O)[O-])c(N2CCCC2)n1	-5	-3	0	0	0
O=C(CSC(=S)N1CCCC1)Nc1ncc(Cl)cc1Cl	31*	-7	7	0	-4
COC(=O)c1ccccc1NC(=O)CN1CCC(C(=O)c2ccc3c(c2)OCCO3)CC1	10	2	7	0	-32*
CCc1ccc(NC(=O)CSc2nc3c(sc4ccccc43)c(=O)n2CCCOC)cc1	6	1	1	0	2
O=c1c2ccccc2nnn1Cc1ccc(F)cc1	-11	1	2	0	11
COc1ccc(C2(C)NC(=O)N(CC(=O)Nc3cccnc3Cl)C2=O)cc1 (stereo not given)	-12	-1	17	4	16
